Consider ten compounds from PubChem BioAssay.

A short description of assay [1]: reducers of endogenous Her2 protein level, primary screen, SKBR3 breast tumor cells, AlphaScreen, ATP viability (AID 461;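 active means Her2 level under about 52% in both replicate screens, with viability over 70% of control, limit read from the data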;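 on Her2 level: lower value means less Her2 protein in the cells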;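 on viability: percent of carrier control wells set as 100% viability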). The following applies: 18-24 h, measured here: SKBR3 viability, ATP luminescence, at 10 µM. Background: In Alpha technology, singlet oxygen from a donor bead excites a nearby acceptor bead.
For assay [2], the target named is Receptor tyrosine-protein kinase erbB-2 (Homo sapiens) (UniProt P04626). Described as above. The following applies: 18-24 h, at 10 µM, stronger effect = lower value.
Chain of Receptor tyrosine-protein kinase erbB-2 (Homo sapiens) (P04626 whole entry, looked up): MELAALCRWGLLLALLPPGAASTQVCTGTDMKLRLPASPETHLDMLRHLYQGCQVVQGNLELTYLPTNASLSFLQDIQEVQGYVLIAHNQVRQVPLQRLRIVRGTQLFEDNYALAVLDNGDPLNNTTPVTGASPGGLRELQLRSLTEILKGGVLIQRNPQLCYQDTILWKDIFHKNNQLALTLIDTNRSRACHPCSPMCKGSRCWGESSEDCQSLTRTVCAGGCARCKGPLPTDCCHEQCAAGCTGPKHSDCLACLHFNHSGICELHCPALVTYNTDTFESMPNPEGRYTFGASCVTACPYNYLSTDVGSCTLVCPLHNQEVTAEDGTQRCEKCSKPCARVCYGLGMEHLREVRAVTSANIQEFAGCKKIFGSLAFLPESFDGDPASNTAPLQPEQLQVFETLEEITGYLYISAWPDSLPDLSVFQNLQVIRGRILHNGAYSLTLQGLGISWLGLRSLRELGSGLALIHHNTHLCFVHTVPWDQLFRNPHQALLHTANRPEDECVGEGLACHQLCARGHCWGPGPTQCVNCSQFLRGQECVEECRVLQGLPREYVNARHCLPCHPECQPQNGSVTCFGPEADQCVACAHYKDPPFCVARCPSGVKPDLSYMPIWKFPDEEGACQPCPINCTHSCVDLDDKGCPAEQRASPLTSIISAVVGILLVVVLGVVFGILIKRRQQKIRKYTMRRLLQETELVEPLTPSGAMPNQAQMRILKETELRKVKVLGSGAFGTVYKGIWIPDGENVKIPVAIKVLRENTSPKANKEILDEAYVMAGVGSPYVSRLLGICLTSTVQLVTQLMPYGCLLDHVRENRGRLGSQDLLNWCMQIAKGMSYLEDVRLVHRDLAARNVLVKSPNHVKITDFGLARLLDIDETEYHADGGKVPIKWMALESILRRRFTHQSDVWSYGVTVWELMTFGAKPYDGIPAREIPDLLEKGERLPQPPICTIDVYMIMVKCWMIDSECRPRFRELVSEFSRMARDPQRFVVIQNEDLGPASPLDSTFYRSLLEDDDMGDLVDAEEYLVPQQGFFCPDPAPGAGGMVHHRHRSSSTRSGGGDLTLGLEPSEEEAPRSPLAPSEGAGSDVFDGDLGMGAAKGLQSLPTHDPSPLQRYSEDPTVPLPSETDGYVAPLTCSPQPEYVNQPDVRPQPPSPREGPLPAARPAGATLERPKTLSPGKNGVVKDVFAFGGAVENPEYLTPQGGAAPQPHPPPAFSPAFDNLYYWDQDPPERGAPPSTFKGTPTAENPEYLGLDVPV
The nature of assay [3]: SK-BR-3 cell growth inhibitors, pilot screen, 24 h, human (AID 572;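 active means viability at or below 10% of carrier control in both of two separate runs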;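 further: compound exposure lasted between 18 and 24 h rather than exactly 24 h; 100% = carrier-treated control wells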). The following applies: SK-BR-3 viability, CellTiter-Glo luminescence, at 10 µM, stronger effect = lower value. For orientation: ATP-based viability assays read luminescence as a measure of living cells.
Assay [4] can be described thus: HUVEC growth inhibition – cell-based, human, primary screen (AID 575;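 active means viability at or below 30% in both replicate assays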;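 further: 100% = median of untreated cell wells with 0.1% DMSO on each plate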). The following applies: HUVEC proliferation, CellTiter-Glo luminescence, 72 h; at 10 µM; stronger effect = lower value.
Assay [5] is described as follows: growth inhibitors of H69AR lung tumor, primary screen, human, duplicate replicates (AID 580;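 active means viability at or under a set limit in both replicates, limit being median viability minus 3 SD, cut at about 48% in these data, passing the limit was not always enough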;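 further: 100% = mean luminescence of untreated wells and 0% = no signal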). The following applies: H69AR lung tumor cells viability, ATP luminescence, 72 h; at 10 µM; stronger effect = lower value.
Assay [6] in a line: reversal of MRP1-mediated doxorubicin resistance, pilot screen, H69AR cells, doxorubicin co-treatment (AID 601;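 active means viability loss from added drug above about 55%, and viability with drug at most 40%, in both replicates, limit read from the data, passing the limit was not always enough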). Particulars: CellTiter-Glo, 72 h, at 10 µM; for differential viability (reversal): stronger effect = higher value.
Assay [7] is described as follows: 384-well plate pilot, post-Golgi transport modulator project, inhibition of yeast transport mutant growth (AID 636; in the data active means inhibition above about 31%). The following applies: absorbance 615 nm, about 18 h, stronger effect = higher value.
Assay [8] is described as follows: growth suppression of yeast trafficking mutant, preliminary HTS, modulators of trafficking downstream of Golgi apparatus project, 1536-format plate, OD 615 nm (AID 637; in the data active means inhibition above about 30%). The following applies: yeast transport mutant growth, absorbance 615 nm, 18 h; stronger effect = higher value.
A short description of assay [9]: OD615 S. cerevisiae growth inhibition, permissive medium, pilot counter-assay, permissive growth control for S. cerevisiae lifespan shortening project (AID 705;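 active means growth inhibition above 25% in both replicates, a cutoff set 3 SD above the mean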). Particulars: OD615, 24 h, at 10 µM, stronger effect = higher value.
Assay [10] is described as follows: Restrictive medium S. cerevisiae growth inhibition, OD615, pilot screen of yeast lifespan reduction project, restrictive growth control (AID 706;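 active means growth inhibition above a set limit, 3 SD over mean compound inhibition, in both replicates, cut at about 43% in these data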;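 further: modified DeaD lifespan yeast strain shifted to restrictive glucose medium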). Particulars: OD615, 48 h, at 10 µM, stronger effect = higher value.
A short description of assay [11]: viability gain of MRP-1-high H69AR cells under doxorubicin, pilot screen, MRP-1 activator project, CellTiter-Glo, duplicate (AID 807).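 Further: compound pretreatment 18-22 h then 72 h combined with doxorubicin; 0% = doxorubicin alone and 100% = vehicle without doxorubicin.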 The following applies: H69AR viability with doxorubicin, CellTiter-Glo luminescence; at 10 µM; stronger effect = higher value.
A short description of assay [12]: growth suppression of beta-catenin knockout HCT116, pilot screen, human colon tumor cells (AID 823;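 active means cell viability at or below a set limit in both duplicate runs, the limit being the all-compound median minus 4 SD, cut at about 23% in these data, passing the limit was not always enough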;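 further: 0% = wells killed by 20 µM Hyamine and 100% = untreated DMSO cell wells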). Particulars: CellTiter-Glo, 60 h, at 10 µM, stronger effect = lower value.
Assay [13] can be described thus: growth suppression of PTEN-deleted HCT116, pilot screen, cell-based, HCT116 clonal line, CellTiter-Glo (AID 824;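 active means viability at or below 27.92% in each of two runs, the all-compound median minus 4 SD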;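 further: 0% = 20 µM Hyamine control and 100% = vehicle cell control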). The following applies: 60 h, at 10 µM, stronger effect = lower value.
Assay [14] in a line: inhibitors of the yeast RAM network, pilot screen, dse1pr::URA3 reporter, 5-FOA selection (AID 869;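 active means inhibition over a set limit, the all-compound mean plus 3 SD, in both replicate runs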;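 further: 0% = DMSO wells with no growth and 100% = 10 µM 1-NA-PP1 with full growth; RAM network block rescues cells from 5-FOA so hits raise OD615 growth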). The following applies: S. cerevisiae dse1pr::URA3 5-FOA growth, OD615, 2 d; at 10 µM; stronger effect = higher value; strain carries analog-sensitive mutant Cbk1 kinase.
Assay [15] can be described thus: RAM signaling pathway blockade in yeast – S. cerevisiae, Pdr1DBD-CYC8 efflux-inhibited sensitized strain, primary screen (AID 1298;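 active means RAM network inhibition above 8.4% in each of two replicates, 3 SD over the compound average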;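 further: 0% = DMSO untreated cells without growth and 100% = 10 µM 1-NA-PP1 full growth; higher means more yeast growth rescued from 5-FOA killing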). The following applies: S. cerevisiae cbk1-as DSE1-URA3 strain, 5-FOA growth OD615, 2 d; at 50 µM; stronger effect = higher value.
Where [16] appears, read: H69AR cells + 2 uM doxorubicin, measured here: viability with 2 uM doxorubicin, stronger effect = lower value.
The mark [17] stands for this setting: H69AR cells, compound alone cytotoxicity.

Results filed as inconclusive are left out. The source made the active and inactive calls.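 How the source made its calls, unless noted: active means viability increase at or above a cutoff of the median across tested compounds plus 3 SD (cut at about 8.5% in these data, passing the limit was not always enough); inconclusive means some gains above the cutoff, reason not given; inactive means the rest.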

What is called viability is a read-out of living cells in per cent, often relative to untreated cells. The term inhibition denotes the drop in the measured response relative to a control, in per cent. As to `COCCOC(=O)C1=C(C)N=c2s/c(=C\c3cccs3)c(=O)n2C1c1cccs1` (stereo not given), the viability was 91.5% in assay [1]; 91.5% (inactive) in [3]; 82.4% (inactive) in assay [4]; 71.9% (inactive) in [5]; 75.9% in assay [6] (setting [16]); 71.9% in [6] (setting [17]). In addition, the results for the viability in assay [12] and in assay [13] were 86.3% (inactive) and 82.7% (inactive), respectively. The Her2 level in [2] is 77% (inactive). The differential viability (reversal) in [6] (H69AR cells + 2 uM doxorubicin) is -4.05% (inactive). For the same compound, the inhibition is -6.89% (inactive) in [7], -8.17% (inactive) in assay [8] and 2.83% (inactive) in assay [14]. In addition, the results for the growth inhibition in assay [9] and in [10] were -9.14% (inactive) and 1.78% (inactive), respectively. Further, the viability increase in [11] is -0.91% (inactive). The RAM network inhibition in assay [15] was 6.91% (inactive).

In the case of `CCOc1ccccc1C(=O)Nc1nnc(CC)s1`, the viability is 94.5% in [1]; 94.5% (inactive) in assay [3]; 114% (inactive) in assay [4]; 97% (inactive) in [5]; 88.7% in assay [6] (setting [16]); 97% in [6] (setting [17]). In addition, the viability in [12] was 96.3% (inactive); in [13] it was 98.3% (inactive). Further, the Her2 level in assay [2] was 84% (inactive). Besides, in assay [6] (H69AR cells + 2 uM doxorubicin), the differential viability (reversal) was 8.28% (inactive). In addition, the values for the inhibition in assay [7], in assay [8] and in assay [14] were -1.73% (inactive), 3% (inactive) and 0.31% (inactive), respectively. The growth inhibition in [9] was -0.29% (inactive); in [10], 12.6% (inactive). Further, in [11], the viability increase was -2.43% (inactive). In addition, the RAM network inhibition in assay [15] was 1.61% (inactive).

For the compound `c1ccc2c(c1)Cc1cc(CN3CCOCC3)ccc1-2`, the viability is 85% in assay [1]; 85% (inactive) in assay [3]; 99.7% (inactive) in assay [4]; 89.3% (inactive) in [5]; 92.1% in [6] (setting [16]); 89.3% in assay [6] (setting [17]). Moreover, the results for the viability in assay [12] and in assay [13] were 92.3% (inactive) and 97.5% (inactive), respectively. The Her2 level in assay [2] is 100% (inactive). Also, the differential viability (reversal) in [6] (H69AR cells + 2 uM doxorubicin) was -2.81% (inactive). Besides, the inhibition is 2.34% (inactive) in assay [7], -1.15% (inactive) in [8] and 1.01% (inactive) in assay [14]. The growth inhibition in [9] is -14.7% (inactive); in assay [10], -4.66% (inactive). In addition, the viability increase in assay [11] is 0.12% (inactive). Besides, the RAM network inhibition in assay [15] was 0.21% (inactive).

As for `CN1CCc2c(sc3c2C(=O)NC(c2cccc(OC(=O)c4cccs4)c2)N3)C1` (stereo not given), the viability in [1] was 81.5%; in [3], 81.5% (inactive); in assay [4], 68% (inactive); in assay [5], 85.6% (inactive); in assay [6] (setting [16]), 94.6%; in assay [6] (setting [17]), 85.6%. For the same compound, the viability in [12] is 96.3% (inactive); in assay [13], 93.8% (inactive). For the same compound, in assay [2], the Her2 level is 78.5% (inactive). Further, the differential viability (reversal) in assay [6] (H69AR cells + 2 uM doxorubicin) is -8.95% (inactive). Also, the figures for the inhibition in assay [7], in assay [8] and in assay [14] were -5.07% (inactive), 7.5% (inactive) and 0.215% (inactive), respectively. In addition, the growth inhibition in assay [9] was 8.64% (inactive); in assay [10] it was 11.5% (inactive). Further, the viability increase in assay [11] is -4.85% (inactive). Besides, the RAM network inhibition in assay [15] is 4.47% (inactive).

For `COc1cc2c(cc1OC)-c1nnc(C)n1C1(CCCC1)C2`, the viability in assay [1] is 87%; in assay [3] it was 87% (inactive); in [4] it was 114% (inactive); in [5] it was 99% (inactive); in assay [6] (setting [16]), 98.3%; in assay [6] (setting [17]), 99%. The viability in assay [12] is 100% (inactive); in assay [13], 94% (inactive). For the same compound, in assay [2], the Her2 level was 105% (inactive). Further, the differential viability (reversal) in assay [6] (H69AR cells + 2 uM doxorubicin) was 0.73% (inactive). Also, the inhibition in assay [7] is 1.28% (inactive); in [8], -1.17% (inactive); in assay [14] it was 1.1% (inactive). The growth inhibition in assay [9] was -10.2% (inactive); in assay [10], -16% (inactive). In [11], the viability increase was -2.69% (inactive). Besides, in assay [15], the RAM network inhibition is 2.81% (inactive).

As for `O=C(NCc1ccco1)C1CCN(c2ccc(N3CCOCC3)nn2)CC1`, the viability is 86.5% in assay [1]; 86.5% (inactive) in [3]; 91.4% (inactive) in assay [4]; 83.6% (inactive) in [5]; 80.6% in assay [6] (setting [16]); 83.6% in assay [6] (setting [17]). Further, the viability is 95.2% (inactive) in [12] and 97.3% (inactive) in [13]. Besides, the Her2 level in assay [2] is 120% (inactive). In assay [6] (H69AR cells + 2 uM doxorubicin), the differential viability (reversal) was 2.94% (inactive). Besides, the inhibition was -0.53% (inactive) in assay [7], -0.83% (inactive) in assay [8] and 0.935% (inactive) in [14]. The growth inhibition is 0.41% (inactive) in assay [9] and 5.46% (inactive) in [10]. In addition, the viability increase in assay [11] was -3.71% (inactive). Further, in assay [15], the RAM network inhibition was 4.7% (inactive).

`O=C(CCn1c(=O)oc2ccccc21)NCc1ccco1`: the viability in [1] is 106%; in [3], 106% (inactive); in [4], 89.9% (inactive); in assay [5] it was 91% (inactive); in assay [6] (setting [16]), 81%; in assay [6] (setting [17]) it was 91%. The viability in assay [12] was 102% (inactive); in assay [13], 99.4% (inactive). In addition, in assay [2], the Her2 level was 115% (inactive). The differential viability (reversal) in assay [6] (H69AR cells + 2 uM doxorubicin) is 10% (inactive). Further, the results for the inhibition in assay [7], in assay [8] and in assay [14] were -3.47% (inactive), -5.17% (inactive) and 2.08% (inactive), respectively. The growth inhibition in assay [9] is -2.37% (inactive); in [10] it was -2.52% (inactive). Further, the viability increase in assay [11] is -1.66% (inactive). In [15], the RAM network inhibition is 2.93% (inactive).

`Oc1ccc(-c2n[nH]c(=S)n2Cc2ccccc2)cc1`: the viability in assay [1] is 90.5%; in assay [3], 90.5% (inactive); in assay [4], 112% (inactive); in assay [5] it was 105% (inactive); in assay [6] (setting [16]), 102%; in assay [6] (setting [17]), 105%. For the same compound, the viability is 101% (inactive) in [12] and 91.2% (inactive) in assay [13]. Besides, the Her2 level in [2] was 120% (inactive). For the same compound, the differential viability (reversal) in assay [6] (H69AR cells + 2 uM doxorubicin) was 2.54% (inactive). Also, the inhibition in [7] is 5.45% (inactive); in [8], -2.83% (inactive); in assay [14], 0.655% (inactive). Moreover, the growth inhibition in [9] was 5.8% (inactive); in assay [10], -5.84% (inactive). Besides, in assay [11], the viability increase was -1.84% (inactive). Besides, the RAM network inhibition in assay [15] was -0.9% (inactive).

On to `CCCCN(CC)CCNC(=O)c1cc2c(C)nc3ccccc3c2o1`, for which the viability in assay [1] was 91%; in assay [3] it was 91% (inactive); in assay [4], 63.6% (inactive); in [5], 85.3% (inactive); in assay [6] (setting [16]), 82.4%; in [6] (setting [17]), 85.3%. The viability is 75% (inactive) in [12] and 84% (inactive) in [13]. In [2], the Her2 level was 95.5% (inactive). For the same compound, the differential viability (reversal) in [6] (H69AR cells + 2 uM doxorubicin) was 2.99% (inactive). Besides, the values for the inhibition in assay [7], in assay [8] and in assay [14] were -5.73% (inactive), -4.43% (inactive) and 0.07% (inactive), respectively. The growth inhibition in assay [9] is 10% (inactive); in [10], 1.23% (inactive). Also, the viability increase in [11] was -3.49% (inactive). The RAM network inhibition in assay [15] was 2.07% (inactive).

`C=C(C)c1cccc(C(C)(C)NC(=O)NCC2CCCO2)c1` (stereo not given): the viability in [1] was 94%; in assay [3] it was 94% (inactive); in assay [4], 79.9% (inactive); in assay [5] it was 93.7% (inactive); in assay [6] (setting [16]), 86.5%; in [6] (setting [17]) it was 93.7%. Further, the viability in [12] was 94.7% (inactive); in assay [13], 96.2% (inactive). Besides, the Her2 level in [2] was 98% (inactive). For the same compound, in [6] (H69AR cells + 2 uM doxorubicin), the differential viability (reversal) is 7.16% (inactive). In addition, the inhibition in assay [7] was 0.77% (inactive); in [8], -8.5% (inactive); in assay [14], 1.77% (inactive). The growth inhibition in [9] was -6.62% (inactive); in [10] it was -9.92% (inactive). The viability increase in [11] is -0.54% (inactive). Further, the RAM network inhibition in assay [15] was 1.07% (inactive).
